The record followed here is ChEMBL document CHEMBL4513141, “CO-ADD screening of NIH (USA) - Clinical Collection” (2021).

The term Inhibition denotes the change of the read-out against control, counted positive when it falls.

Results with a measured potency or affinity are listed apart.

The test system of the experiment is Cryptococcus neoformans. Particulars: Concentration 20 uM; ASSAY_TEST Inhibition of Fungal Growth; detection method Resazurin; Absorption (OD600-OD570); plate type 384well; NBS; CORNING #3640. (Alamar Blue is a resazurin reagent that responds to reducing activity.)
For the compound `Cc1ncc([N+](=O)[O-])n1CC(C)O` (stereo not drawn) [SECNIDAZOLE], the Inhibition is listed as 0.36%. The same measure for `CN1C(=O)CC[C@H]1c1cccnc1` [COTININE]: -1.87%; for `Oc1ccc(/C=C/c2cc(O)cc(O)c2)cc1` [RESVERATROL]: -4.32%.
